The source of these data is PubChem BioAssay (NCI).

About 79,000 compounds went through this panel and 15% of them were active in at least one assay; those are over-represented in the sample as a whole. Values without a mark were called inactive. Active and inactive are the calls of the source. Rule as the data show it: active = growth inhibition above about 70%; inactive = the rest.

Test [1] is described as follows: NCI Yeast Anticancer Drug Screen. Data for the rad50 strain (AID 155).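 Also: 0% = growth of vehicle-only cultures of the same strain.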 Particulars: S. cerevisiae rad50 strain growth inhibition; at 50.0 µM; active compounds read high. The procedure, abridged:
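Relative growth inhibition (compound vs vehicle) was measured in yeast with a defined repair-gene alteration.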

Test [2] is described as follows: NCI Yeast Anticancer Drug Screen. Data for the mec2-1 strain (AID 157). The following applies: S. cerevisiae mec2-1 strain, at 50.0 µM, active compounds read high. An outline of the steps:
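Readout is yeast growth inhibition, normalised to vehicle-treated controls, in the mec2-1 strain exposed to compound.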

Test [3] is described as follows: NCI Yeast Anticancer Drug Screen. Data for the sgs1 mgt1 strain (AID 161).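 Also: 0% = growth of cultures given vehicle only.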 The following applies: S. cerevisiae sgs1 mgt1 strain, at 50.0 µM, active compounds read high. An outline of the steps: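 This yeast growth screen uses a strain with defined DNA-repair lesions; compound-treated growth is compared with vehicle-treated growth.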
The nature of test [4]: NCI Yeast Anticancer Drug Screen. Data for the cln2 rad14 strain (AID 165).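 Also: 0% = growth equal to vehicle treated cultures.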 The following applies: S. cerevisiae cln2 rad14 strain, at 50.0 µM, active compounds read high. The procedure, abridged: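 Relative to vehicle controls, growth inhibition of compound-treated cln2 rad14 yeast was recorded.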
Test [5] is described as follows: NCI Yeast Anticancer Drug Screen. Data for the bub3 strain (AID 167). Particulars: S. cerevisiae bub3 mutant strain, at 50.0 µM, active compounds read high. The procedure, abridged:
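Screening used yeast with an engineered genetic alteration affecting cell cycle control. Compound-exposed cultures were compared with vehicle cultures, and reduced growth was taken as inhibition.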

The nature of test [6]: NCI Yeast Anticancer Drug Screen. Data for the mlh1 rad18 strain (AID 175). The following applies: S. cerevisiae mlh1 rad18 strain growth inhibition; at 50.0 µM; active compounds read high. An outline of the steps:
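Test agents were incubated with a yeast strain of defined genotype (DNA damage repair defect). Inhibition of growth was derived by comparison with vehicle-exposed cultures.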

As to `CCCC(=O)OCC1OC(n2cc(F)c(=O)[nH]c2=O)C(F)C1OC(=O)CCC` (stereo not drawn), the growth inhibition in test [1] was -1.45%; in test [2], 15.1%; in test [3] it was -5.8%; in test [4], -13.9%; in test [5], -2.6%; in test [6], -7.25%.

Regarding `CCCCCCCC(N)=O`, the growth inhibition in test [1] is 15.7%; in test [2] it was -28.1%; in test [3], 8.4%; in test [4] it was 12.4%; in test [5], -11.6%; in test [6], -10.3%.

As for `O=C(O)CNC(=O)C(=O)c1c[nH]c2ccc([N+](=O)[O-])cc12`, the growth inhibition is -6.5% in test [1]; -27.8% in test [2]; 1.05% in test [3]; -7.8% in test [4]; -2.1% in test [5]; 0.2% in test [6].

Regarding `O=C(O)/C=C\C(=O)Nc1ccc2c(c1)-c1ccccc1C2`, the growth inhibition in test [1] was -6.95%; in test [2] it was -16.4%; in test [3], -14.6%; in test [4], -22.4%; in test [5] it was -28.1%; in test [6], 2.15%.

Take `O=C(O)CC(NC(=O)CP(=O)(O)O)C(=O)O` (stereo not drawn): the growth inhibition in test [1] is -9.4%; in test [2] it was -21.9%; in test [3], -10.6%; in test [4], 2%; in test [5] it was -8.5%; in test [6] it was -13.1%.

As to `CCOC(=O)c1cnc(C)nc1Nc1ccccc1`, the growth inhibition is 5.75% in test [1]; 11.4% in test [2]; -0.8% in test [3]; -21.4% in test [4]; 0.9% in test [5]; -23.7% in test [6].

Consider `Cc1nc(-c2nc(C(=O)NCCC[S+](C)C)cs2)cs1`, for which the growth inhibition in test [1] is -11.5%; in test [2], -7.85%; in test [3], -5.4%; in test [4], 3.4%; in test [5], -2.35%; in test [6] it was -0.2%.

Consider `O=[N+]([O-])c1ccc2nc(-c3ccccc3[N+](=O)[O-])[nH]c2c1`, for which the growth inhibition was 0.2% in test [1]; 0.85% in test [2]; 2.5% in test [3]; -49.5% in test [4]; -7.35% in test [5]; -5.15% in test [6].

Regarding `CC(=O)Nc1ccc(N=NN(C)c2ccccc2)cc1`, the growth inhibition in test [1] is 29.4%; in test [2], 36%; in test [3], 47.1%; in test [4] it was 5.45%; in test [5], 19.8%; in test [6], 44.4%.

In the case of `CCC1=NS(=O)(=O)c2c(ncn2C)N1`, the growth inhibition is 11% in test [1]; 8.55% in test [2]; -5.6% in test [3]; 11.3% in test [4]; 0.15% in test [5]; 1.35% in test [6].

Regarding `CCCCCCCC/C=C\CCCCCCCC(=O)N(C)CC(=O)O`, the growth inhibition was 43.2% in test [1]; 38.2% in test [2]; 39.2% in test [3]; 21.1% in test [4]; 30.7% in test [5]; 29.1% in test [6].

For `Clc1ccc2c(c1)nc(-c1ccccn1)n2CCc1ccncc1`, the growth inhibition in test [1] was 3.75%; in test [2] it was 0.05%; in test [3], 2.4%; in test [4], -16.4%; in test [5], -13.4%; in test [6] it was 13.8%.

For `Cc1ccc2[nH]c(-c3ccccc3)cc2c1`, the growth inhibition in test [1] was -1.85%; in test [2] it was -21.6%; in test [3] it was -10.6%; in test [4], -27.8%; in test [5], -8.15%; in test [6] it was -9.8%.

With `NC1=NC(c2ccccc2O)CC(=O)N1` (stereo not drawn), the growth inhibition in test [1] was -6.4%; in test [2], -8.25%; in test [3], -12.9%; in test [4] it was -32.6%; in test [5] it was -3.9%; in test [6], -6.35%.

As to `CC(C)CC(=O)OC1CCCCC1C1CCCCC1` (stereo not drawn), the growth inhibition in test [1] is -2.1%; in test [2], -6.35%; in test [3] it was 12.3%; in test [4] it was 7.25%; in test [5], 13.4%; in test [6], -4%.

As to `O=C1C(=Cc2cccnc2)C(=O)c2ccccc21`, the growth inhibition was 26% in test [1]; 15.3% in test [2]; 42.4% in test [3]; 18.9% in test [4]; 6.7% in test [5]; 9% in test [6].

As to `Cc1ccc(C2=C(Cl)C(=O)C(c3ccc(C)cc3)=C(Cl)C2=O)cc1`, the growth inhibition in test [1] was -15.8%; in test [2], 10.3%; in test [3], -13.8%; in test [4] it was -3.95%; in test [5] it was -57.5%; in test [6] it was -14.4%.

`Oc1cc2ccc3c(c2cc1O)CCc1cn[nH]c1-3`: the growth inhibition is 7.1% in test [1]; 9.25% in test [2]; 17.5% in test [3]; -0.55% in test [4]; 15.8% in test [5]; 15.5% in test [6].

Turning to `CCOC(=O)C(=O)OCC`, the growth inhibition in test [1] is 24.9%; in test [2], -1.05%; in test [3] it was -19.1%; in test [4] it was -3.7%; in test [5] it was 29.8%; in test [6], 13.8%.

Turning to `CC(C)(C)c1ccc(-c2nc3ccc([N+](=O)[O-])cc3c(=O)o2)cc1`, the growth inhibition in test [1] was 12.1%; in test [2], 15.8%; in test [3] it was 35%; in test [4], -13.1%; in test [5], 16.1%; in test [6] it was 33.5%.

For `Cn1c(=O)c2c(ncn2Cc2ccccc2)n(C)c1=O`, the growth inhibition was -1.65% in test [1]; -13.2% in test [2]; 3.95% in test [3]; -10.7% in test [4]; 45.1% in test [5]; 4% in test [6].

For the molecule `Cc1ccc2c(c1)CC1(C2=O)[C@H](c2ccccc2)C2C(=O)c3ccc(C)cc3C2[C@H]1c1ccccc1` (stereo partly drawn), the growth inhibition is -14.8% in test [1]; 13.5% in test [2]; -0.15% in test [3]; -11.1% in test [4]; 14.6% in test [5]; 9.5% in test [6].

Consider `COC(=O)C1C(=O)CC2CCCCC21` (stereo not drawn), for which the growth inhibition in test [1] was 2.75%; in test [2], -19.6%; in test [3], -13.9%; in test [4], 20.6%; in test [5] it was -22.3%; in test [6] it was 16.8%.

For `CC1CCCc2c1c1ccc3c(O)cccc3c1oc2=O` (stereo not drawn), the growth inhibition in test [1] is -10%; in test [2], -4.15%; in test [3], -15.4%; in test [4], 16.9%; in test [5], -5.95%; in test [6] it was -18.9%.

In the case of `CCOC(=O)Nc1ccc(C(=O)OCC)cc1`, the growth inhibition in test [1] is 29.8%; in test [2], -15.1%; in test [3], 7.85%; in test [4] it was 8.1%; in test [5] it was -16.3%; in test [6], 13.7%.

For the molecule `Nc1nc(F)nc2c1ncn2C1OC(CO)C(O)C1O` (stereo not drawn), the growth inhibition in test [1] was -10.3%; in test [2], 2.25%; in test [3], 8.25%; in test [4], 0.1%; in test [5], 2.15%; in test [6], -12.2%.

For `CCCCCC(=O)NC(=O)Nc1ccccc1OC`, the growth inhibition was -13.6% in test [1]; -1.05% in test [2]; -4.35% in test [3]; -24.1% in test [4]; 0.65% in test [5]; -1.55% in test [6].

`CC(C)(C)c1ccc(OC(=O)NCCCCCCNC(=O)Oc2ccc(C(C)(C)C)cc2)cc1`: the growth inhibition in test [1] is -5.65%; in test [2], 23.9%; in test [3], 4.8%; in test [4], 92.3% (active); in test [5], -2.85%; in test [6], -8.5%.

With `O=C(OCC1CCCO1)c1ccccc1Cl` (stereo not drawn), the growth inhibition in test [1] is 11.8%; in test [2], -10.2%; in test [3], -0.95%; in test [4] it was -6.6%; in test [5], 7.2%; in test [6], 0%.

For the molecule `COC(=O)N[C@H](C(=O)O)C(C)O[Si](C)(C)C(C)(C)C` (stereo partly drawn), the growth inhibition in test [1] is -16.2%; in test [2] it was -14%; in test [3] it was -52.6%; in test [4] it was 8.2%; in test [5] it was -33%; in test [6], -34.5%.

For `Cc1c2c(cc3c(=O)ccn(CCN(C)C)c13)c(=O)ccn2CCN(C)C`, the growth inhibition is -71.1% in test [1]; -22.8% in test [2]; -11.8% in test [3]; 14.3% in test [4]; -20.4% in test [5]; -16.4% in test [6].

Take `Cn1c2c(cc(-c3ccccc3)c1=O)COc1ccccc1-2`: the growth inhibition was 31.1% in test [1]; -13.9% in test [2]; 26.2% in test [3]; 2.45% in test [4]; 23.7% in test [5]; 24.1% in test [6].

`O=c1c(Cl)c(N2CCCCC2)cnn1-c1ccccc1`: the growth inhibition in test [1] is 20.8%; in test [2], 14.2%; in test [3] it was 16.6%; in test [4] it was 7.6%; in test [5], 14.1%; in test [6], 19.4%.

With `CC1(O)c2ccccc2-c2nc3ccccc3nc21` (stereo not drawn), the growth inhibition in test [1] is 15.1%; in test [2], 14.4%; in test [3], -16.4%; in test [4], -11.8%; in test [5], -0.35%; in test [6] it was -15.4%.

Consider `O=C(CN(C(=O)OC12CC3CC(CC(C3)C1)C2)C(=O)OC12CC3CC(CC(C3)C1)C2)Oc1ccc([N+](=O)[O-])cc1`, for which the growth inhibition is 7.75% in test [1]; 7.15% in test [2]; 7.35% in test [3]; 31.8% in test [4]; 13.6% in test [5]; -0.85% in test [6].

On to `O=[N+]([O-])c1ccccc1S(=O)(=O)c1ccccc1[N+](=O)[O-]`, for which the growth inhibition in test [1] is -26.4%; in test [2] it was -9.45%; in test [3], -14.1%; in test [4] it was -10%; in test [5], -1.5%; in test [6], -21%.

`O=C(/C=C/c1ccc2c(c1)OCO2)c1cccc2ccccc12`: the growth inhibition was -4.4% in test [1]; -14.6% in test [2]; -17.4% in test [3]; 4.05% in test [4]; -3% in test [5]; 5% in test [6].

On to `CS(=O)(=O)Oc1c(Cl)cc(Cl)c2cccnc12`, for which the growth inhibition in test [1] was 7.8%; in test [2], -1.1%; in test [3], -3.75%; in test [4], -13.7%; in test [5], 1.2%; in test [6] it was 11.2%.
